Values without a mark were called inactive. Inconclusive results are not listed. Entries that show only a call come without a potency. Calls of active or inactive are those of the source. Unless noted, calls follow the shape of the dose curve; as a rule, active = well fitted curve in the direction sought with a large enough effect in the repeat runs; inconclusive = weak or mixed curves; inactive = no such curve, though single readings can be large; an effect the other way counts as inactive or inconclusive.
Experiments:
[1] = qHTS assay to identify small molecule antagonists of the estrogen receptor alpha (ER-alpha) signaling pathway using the BG1 cell line in the presence of 0.1 nM 17-beta-estradiol - cell viability counter screen (AID 1259241); also: nearly all actives have a fitted effect of over 40% in size
In short: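 VM7Luc4E2 cells (endogenous ER-alpha, 4×ERE-luciferase), hormone-starved 5 days in charcoal-stripped FBS, were treated with compounds plus 0.1 nM 17beta-estradiol for 22 hr at 37C; viability read in same wells as CellTiter-Fluor live-cell protease fluorescence.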

[2] = qHTS assay to identify small molecule antagonists of the androgen receptor (AR) signaling pathway using the MDA cell line in the presence of 0.5 nM R1881 - cell viability counter screen (AID 1259242); also: nearly all actives have a fitted effect of over 45% in size
In short: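 MDA-kb2 cells (MMTV-luciferase, AR/GR responsive) were treated with compounds plus 0.5 nM R1881 (final) for 16 hr at 37C, 0% CO2. Viability was then read in the same wells as live-cell protease fluorescence (CellTiter-Fluor, 30 min).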

[3] = molecular target: Estrogen receptor (Homo sapiens) (UniProt P03372); test: qHTS assay to identify small molecule antagonists of the estrogen receptor alpha (ER-alpha) signaling pathway using the BG1 cell line in the presence of 0.1 nM 17-beta-estradiol (AID 1259244); also: nearly all actives have a fitted effect of over 50% in size; also: potency is read from the fitted curve at half-maximal effect
Chain of Estrogen receptor (Homo sapiens) (P03372 whole entry, looked up): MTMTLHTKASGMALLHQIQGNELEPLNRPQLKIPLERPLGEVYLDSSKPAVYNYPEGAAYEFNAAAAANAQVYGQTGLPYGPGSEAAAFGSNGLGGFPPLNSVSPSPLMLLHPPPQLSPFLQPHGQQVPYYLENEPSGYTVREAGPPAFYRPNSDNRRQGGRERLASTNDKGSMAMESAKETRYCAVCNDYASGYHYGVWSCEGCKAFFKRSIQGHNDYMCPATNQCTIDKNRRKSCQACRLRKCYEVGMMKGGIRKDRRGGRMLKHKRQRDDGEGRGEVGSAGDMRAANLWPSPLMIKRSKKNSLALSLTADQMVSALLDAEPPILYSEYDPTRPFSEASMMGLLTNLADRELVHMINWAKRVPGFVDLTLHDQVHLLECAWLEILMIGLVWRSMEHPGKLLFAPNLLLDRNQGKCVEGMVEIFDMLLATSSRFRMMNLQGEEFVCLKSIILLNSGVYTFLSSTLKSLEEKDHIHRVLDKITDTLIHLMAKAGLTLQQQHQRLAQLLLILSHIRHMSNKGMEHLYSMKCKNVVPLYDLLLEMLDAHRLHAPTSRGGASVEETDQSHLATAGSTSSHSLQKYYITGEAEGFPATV
In short: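 VM7Luc4E2 cells (endogenous full-length ER-alpha, 4×ERE-luciferase), kept 5 days in phenol red-free, charcoal-stripped FBS medium; 4,000 cells/well. Compounds added with 0.1 nM (final) 17beta-estradiol, 22 hr at 37C; luminescence read with ONE-Glo after 30 min.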

[4] = qHTS assay to identify small molecule HDAC inhibitors (AID 1259364); also: top concentration of the series differs between compounds; nearly all actives have a fitted effect of over 45% in size
In short: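 Wild-type HCT-116 cells, plated overnight at 37 C, exposed to compounds 2 hr at 37 C; luminogenic HDAC-Glo substrate then added 30 min at room temperature. Luminescence reports relative endogenous class I/II HDAC activity.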

[5] = qHTS assay to identify small molecule HDAC inhibitors - cell viability counter screen (AID 1259365); also: series mostly up to about 92 µM; nearly all actives have a fitted effect of over 50% in size
In short: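 Wild-type HCT-116 cells were seeded at 1,500 per well, incubated overnight at 37 C, then exposed to compounds in DMSO for 2hr. Viability was read by CellTiter-Glo luminescence after 30min at room temperature.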

[6] = qHTS assay to identify small molecule agonists of the sonic hedgehog signaling (Shh) pathway - cell viability counter screen (AID 1259366); also: nearly all actives have a fitted effect of over 50% in size
In short: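 NIH/3T3-derived 3T3 Gli1-Luc cells (stable Gli1-responsive firefly luciferase reporter) were seeded, rested 4 hr at 37 C/5% CO2, then exposed to compounds in DMSO for 24 hr; viability was read by CellTiter-Fluor fluorescence in the same wells.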

[7] = qHTS assay to identify small molecule antagonists of the sonic hedgehog signaling (Shh) pathway - cell viability counter screen (AID 1259367); also: nearly all actives have a fitted effect of over 55% in size
In short: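 After a 4 hr settling period, 3T3 Gli1-Luc cells were treated with DMSO-dissolved chemicals and conditioned medium, kept 24 hr at 37C in 5% CO2, and assayed for viability by CellTiter-Fluor fluorescence following 1 hr reagent incubation.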

[8] = qHTS assay to identify small molecule agonists of the sonic hedgehog signaling (Shh) pathway (AID 1259368; calls by dose curve; also: series mostly up to about 92 µM; nearly all actives have a fitted effect of over 15% in size)
In short: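 NIH/3T3-derived 3T3Gli1-Luc cells with stably integrated Gli1-driven firefly luciferase, 2,000 cells/well, compounds added after 4 hr. Incubated 24 hr at 37C, 5% CO2; luminescence read after 30 min with luciferase reagent at room temperature.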

[9] = qHTS assay to identify small molecule antagonists of the sonic hedgehog signaling (Shh) pathway (AID 1259369; calls by dose curve; also: nearly all actives have a fitted effect of over 45% in size; also: potency is read from the fitted curve at half-maximal effect)
In short: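 NIH/3T3-derived Gli1-Luc reporter cells plated 4 h, dosed with compound, then stimulated with conditioned medium for 24 h at 37 C. Firefly luciferase luminescence read after 30 min with detection reagent at room temperature.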

[10] = molecular target: Estrogen receptor beta (Homo sapiens) (UniProt Q92731); test: qHTS assay to identify small molecule agonists of the estrogen receptor beta (ER-beta) signaling pathway (AID 1259377; active = well fitted activation curve with a large enough effect in the signal ratio in the repeat runs, not every such curve was filed as active; the % refers to the signal ratio)
Chain of Estrogen receptor beta (Homo sapiens) (Q92731 whole entry, looked up): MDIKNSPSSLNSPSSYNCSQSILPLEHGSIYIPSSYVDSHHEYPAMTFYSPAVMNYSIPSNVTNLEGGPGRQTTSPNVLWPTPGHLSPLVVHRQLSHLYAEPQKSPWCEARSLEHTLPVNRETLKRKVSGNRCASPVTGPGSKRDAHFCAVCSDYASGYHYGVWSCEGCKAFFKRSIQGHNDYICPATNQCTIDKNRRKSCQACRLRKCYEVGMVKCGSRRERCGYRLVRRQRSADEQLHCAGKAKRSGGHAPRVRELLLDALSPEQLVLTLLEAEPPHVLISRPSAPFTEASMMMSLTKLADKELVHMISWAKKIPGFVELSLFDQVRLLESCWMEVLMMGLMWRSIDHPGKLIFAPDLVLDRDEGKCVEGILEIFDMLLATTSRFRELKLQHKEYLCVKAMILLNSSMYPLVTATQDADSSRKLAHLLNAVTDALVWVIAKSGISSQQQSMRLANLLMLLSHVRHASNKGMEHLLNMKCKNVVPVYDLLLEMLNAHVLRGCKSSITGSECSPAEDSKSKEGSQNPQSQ
In short: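 ER-beta-UAS-bla HEK293T (GripTite) cells carrying a UAS-driven beta-lactamase reporter, in medium with 2% charcoal-stripped FBS, were exposed to compounds for 16 hr at 37C; LiveBLAzer B/G FRET substrate was then added and fluorescence read after 2 hours at room temperature.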

[11] = molecular target: Estrogen receptor beta (Homo sapiens) (UniProt Q92731); test: qHTS assay to identify small molecule antagonists of the estrogen receptor beta (ER-beta) signaling pathway (AID 1259378; active = well fitted inhibition curve with a large enough effect in the signal ratio in the repeat runs, not every such curve was filed as active; the % refers to the signal ratio)
In short: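 ER-beta-UAS-bla HEK293T (GripTite) cells in 2% charcoal-stripped FBS medium were preincubated 6 hr at 37C, dosed with compound, then stimulated with 1 nM E2 (final) for 16 hr; beta-lactamase reporter read by B/G FRET fluorescence after 2 hr substrate loading.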

[12] = qHTS assay to identify small molecule agonists of the androgen receptor (AR) signaling pathway in the presence of an antagonist - cell viability counter screen (AID 1259379);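 also: MDA-kb2 human breast cancer cells carrying an MMTV luciferase reporter; series mostly up to about 92 µM; nearly all actives have a fitted effect of over 25% in size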
In short: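 MDA-kb2 cells (MMTV-luciferase, AR/GR), 3,000/well, 5 h attachment, then 3.0 µM nilutamide (final) and compounds at 15 concentrations. Viability by CellTiter-Fluor fluorescence after 16 h at 37 °C, 0% CO2, in the reporter wells.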

[13] = qHTS assay to identify small molecule agonists of the estrogen receptor beta (ER-beta) signaling pathway - cell viability counter screen (AID 1259380); also: nearly all actives have a fitted effect of over 30% in size
In short: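 ER-beta-UAS-bla HEK293T cells in medium with 2% charcoal-stripped FBS, pre-incubated 6 hr, then treated 16 hr at 37C. Cytotoxicity read in the same wells by CellTiter-Glo luminescence after 30 min at room temperature.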

[14] = qHTS assay to identify small molecule antagonists of the estrogen receptor beta (ER-beta) signaling pathway - cell viability counter screen (AID 1259382); also: series mostly up to about 92 µM; nearly all actives have a fitted effect of over 55% in size
In short: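 ER-beta-UAS-bla HEK293T cells in 2% charcoal-stripped FBS medium, treated with compound plus 1 nM 17-beta-estradiol for 16 h at 37C. Viability read by CellTiter-Glo luminescence after 30 min at room temperature in the same wells.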

[15] = molecular target: Estrogen receptor (Homo sapiens) (UniProt P03372); test: qHTS assay to identify small molecule agonists of the estrogen receptor alpha (ER-alpha) signaling pathway in the presence of an antagonist (AID 1259383; calls by dose curve; also: top concentration of the series differs between compounds; nearly all actives have a fitted effect of over 15% in size)
In short: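 VM7Luc4E2 cells express endogenous full-length ER-alpha with an ERE-luciferase reporter and were hormone-deprived for 5 days. Compounds at 15 concentrations were added with 10.0nM ICI-182,780 for 22hr at 37C. Luminescence was read with ONE-Glo.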

[16] = qHTS assay to identify small molecule phospholipidosis (PLD) inducers (AID 1259344; active = well fitted curve in the direction sought with a large enough effect; an effect the other way counts as inactive or inconclusive)
In short: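 HepG2 cells grown on collagen I take up LipidTOX Red while exposed to compound for 24 h; after fixation they are imaged at 20x and pit metrics are extracted.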

[17] = molecular target: Thyrotropin receptor (Homo sapiens) (UniProt P16473); test: qHTS assay to identify small molecule antagonists of the thyroid stimulating hormone receptor (TSHR) signaling pathway (AID 1259385; calls by dose curve; also: nearly all actives have a fitted effect of over 20% in size)
Chain of Thyrotropin receptor (Homo sapiens) (P16473 whole entry, looked up): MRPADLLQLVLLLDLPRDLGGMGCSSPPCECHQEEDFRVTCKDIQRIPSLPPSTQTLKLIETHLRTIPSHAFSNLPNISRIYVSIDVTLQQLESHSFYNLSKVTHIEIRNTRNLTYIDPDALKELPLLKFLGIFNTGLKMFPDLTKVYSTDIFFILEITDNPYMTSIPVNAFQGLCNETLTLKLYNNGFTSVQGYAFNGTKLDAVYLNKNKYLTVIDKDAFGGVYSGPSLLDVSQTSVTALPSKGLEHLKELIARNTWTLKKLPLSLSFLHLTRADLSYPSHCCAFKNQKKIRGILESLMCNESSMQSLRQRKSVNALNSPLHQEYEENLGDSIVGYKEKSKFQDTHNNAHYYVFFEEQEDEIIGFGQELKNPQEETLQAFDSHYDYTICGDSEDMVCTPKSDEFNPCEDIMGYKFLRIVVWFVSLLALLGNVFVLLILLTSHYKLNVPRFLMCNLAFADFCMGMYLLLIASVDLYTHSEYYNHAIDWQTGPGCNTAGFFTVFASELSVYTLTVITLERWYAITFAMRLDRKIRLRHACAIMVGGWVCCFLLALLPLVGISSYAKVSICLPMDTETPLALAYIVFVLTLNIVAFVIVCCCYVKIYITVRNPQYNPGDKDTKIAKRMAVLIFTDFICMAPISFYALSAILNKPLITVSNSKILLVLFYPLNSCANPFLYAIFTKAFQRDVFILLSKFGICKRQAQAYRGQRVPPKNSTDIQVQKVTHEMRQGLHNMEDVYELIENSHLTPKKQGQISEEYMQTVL
In short: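 TSHR-HEK293 cells were plated and held 18 h at 37C/5% CO2, then given compound plus Ro20-1724 and stimulated with TSH at 1.5 ng/mL final. After 30 min at room temperature, cAMP was detected with cAMP-d2/anti-cAMP-cryptate (1 h) by fluorescence.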

[18] = qHTS assay to identify small molecule agonists or antagonists of the thyroid stimulating hormone receptor (TSHR) signaling pathway - wild type cell line counter screen (AID 1259384; calls by dose curve)
In short: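 Wild-type HEK293 cells were plated 18 h at 37 C/5% CO2, pin-dosed with compound plus Ro20-1724 medium, held 30 min at room temperature, then given cAMP-d2 and anti-cAMP-cryptate; fluorescence was read after 1 h. Fifteen concentrations, triplicate.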

For `C=C(C)CN(CC)c1c([N+](=O)[O-])cc(C(F)(F)F)cc1[N+](=O)[O-]`, the outcome [1] was “inactive”, the outcome [2] was “inactive” and the Potency [3] was “inactive”. The Potency [4] was “inactive”, the outcome [5] was “inactive” and the Potency [6] was “inactive”. The Potency [7] was “inactive”, the outcome [8] was “inactive” and the Potency [9] was “inactive”. The outcome [10] was “inactive”, the Potency [11] was “inactive” and the Potency [12] was “inactive”. The Potency [13] was “inactive”, the Potency [14] was “inactive” and the Potency [15] was “inactive”.
For `CC(C)NCC(O)c1ccc(N)c(C#N)c1` (stereo not given), the outcome [1] was “inactive”, the outcome [2] was “inactive” and the Potency [3] was “inactive”. The outcome [16] was “inactive”, the Potency [4] was “inactive” and the outcome [5] was “inactive”. The Potency [6] was “inactive”, the Potency [7] was “inactive” and the outcome [8] was “inactive”. The outcome [10] was “inactive”, the Potency [12] was “inactive” and the Potency [13] was “inactive”. The Potency [17] was “inactive”.
For `N#Cc1c(Cl)cccc1Cl`, the outcome [1] was “inactive”, the outcome [2] was “inactive” and the Potency [3] was “inactive”. The Potency [4] was “inactive”, the outcome [5] was “inactive” and the Potency [6] was “inactive”. The Potency [7] was “inactive”, the outcome [8] was “inactive” and the Potency [9] was “inactive”. For the same compound, the outcome [10] was “inactive”, the Potency [11] was “inactive” and the Potency [12] was “inactive”. For the same compound, the Potency [13] was “inactive”, the Potency [14] was “inactive” and the Potency [15] was “inactive”.
With `Cc1ncc2n1-c1ccc(Cl)cc1C(c1ccccc1F)=NC2` the outcome [1] was “inactive”, the outcome [2] was “inactive” and the Potency [3] was 10.6 µM (active). For the same compound, the outcome [16] was “inactive”, the Potency [4] was “inactive” and the outcome [5] was “inactive”. For the same compound, the Potency [6] was “inactive”, the Potency [7] was “inactive” and the outcome [8] was “inactive”. For the same compound, the Potency [12] was “inactive”, the Potency [13] was “inactive” and the Potency [14] was “inactive”. The Potency [15] was “inactive”, the Potency [18] was “inactive” and the Potency [17] was “inactive”.
In the case of `CCOc1nc(C(Cl)(Cl)Cl)ns1`, the outcome [1] is reported as “inactive”, the outcome [2] is reported as “inactive” and the Potency [3] is reported as “inactive”. For the same compound, the Potency [4] was “inactive”, the outcome [5] was “inactive” and the Potency [6] was “inactive”. For the same compound, the Potency [7] was “inactive”, the outcome [8] was “inactive” and the Potency [9] was “inactive”. The outcome [10] was “inactive”, the Potency [11] was “inactive” and the Potency [12] was “inactive”. For the same compound, the Potency [14] was “inactive”, the Potency [15] was “inactive” and the Potency [18] was “inactive”. For the same compound, the Potency [17] was “inactive”.
With `CCC(Cl)[N+](=O)[O-]` (stereo not given) the outcome [1] was “inactive”, the outcome [2] was “inactive” and the Potency [3] was “inactive”. The Potency [4] was “inactive”, the outcome [5] was “inactive” and the Potency [6] was “inactive”. For the same compound, the Potency [7] was “inactive”, the outcome [8] was “inactive” and the Potency [9] was “inactive”. The outcome [10] was “inactive”, the Potency [11] was “inactive” and the Potency [12] was “inactive”. For the same compound, the Potency [13] was “inactive”, the Potency [14] was “inactive” and the Potency [18] was “inactive”. For the same compound, the Potency [17] was “inactive”.
For `C=CC1CC=CCC1` (stereo not given), the outcome [1] was “inactive”, the outcome [2] was “inactive” and the Potency [3] was “inactive”. For the same compound, the Potency [4] was “inactive”, the outcome [5] was “inactive” and the Potency [6] was “inactive”. For the same compound, the Potency [7] was “inactive”, the outcome [8] was “inactive” and the Potency [9] was “inactive”. For the same compound, the outcome [10] was “inactive”, the Potency [11] was “inactive” and the Potency [12] was “inactive”. The Potency [13] was “inactive”, the Potency [14] was “inactive” and the Potency [15] was “inactive”. The Potency [18] was “inactive” and the Potency [17] was “inactive”.
For `O=[N+]([O-])c1ccc2c3c(cccc13)CC2`, the outcome [1] was “inactive”, the outcome [2] was “inactive” and the Potency [3] was “inactive”. For the same compound, the Potency [4] was “inactive”, the outcome [5] was “inactive” and the Potency [6] was “inactive”. For the same compound, the Potency [7] was “inactive”, the outcome [8] was “inactive” and the Potency [9] was 21.7 µM (active). The outcome [10] was “inactive”, the Potency [11] was “inactive” and the Potency [12] was “inactive”. The Potency [13] was “inactive”, the Potency [14] was “inactive” and the Potency [15] was “inactive”. For the same compound, the Potency [18] was “inactive” and the Potency [17] was “inactive”.
In the case of `O=NN1CCN(N=O)CC1`, the outcome [1] is reported as “inactive”, the outcome [2] is reported as “inactive” and the Potency [3] is reported as “inactive”. The Potency [4] was “inactive”, the outcome [5] was “inactive” and the Potency [6] was “inactive”. For the same compound, the Potency [7] was “inactive”, the outcome [8] was “inactive” and the Potency [9] was “inactive”. The Potency [11] was “inactive”, the Potency [12] was “inactive” and the Potency [13] was “inactive”. The Potency [14] was “inactive”, the Potency [15] was “inactive” and the Potency [18] was “inactive”. For the same compound, the Potency [17] was “inactive”.
